Where “and” joins values, the source holds several entries; their conditions need not be identical. Equal values may be shown once. The whole screen tested about 5,500 compounds, of which about 2,000 (36%) were called active. About 18% were inconclusive and are not listed. The list shows a part of the results. A number with no mark means an inactive call. Rule as the data show it: active = normalized growth mostly below about 0.91 (no sharp cut-off); inconclusive = no clear call, values can overlap the other calls; inactive = mostly above about 0.92.
Experiment: chemical genetic growth profiling, strain panel (AID 1159580);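 also: tested at 20 µM; growth read once vehicle control cultures reached saturation at 30 °C; 1 = growth at the plate median or of vehicle wells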
Details: S. cerevisiae deletion strains, growth OD
[1] = locus YHR030C, strain SLT2, stronger effect = lower value
[2] = locus YHR079C, strain IRE1, stronger effect = lower value
[3] = locus YJL095W, strain BCK1, stronger effect = lower value
[4] = locus YJR066W, strain TOR1, stronger effect = lower value
[5] = locus YLR113W, strain HOG1, stronger effect = lower value
[6] = locus YNL183C, strain NPR1, stronger effect = lower value
[7] = locus YOR231W, strain MKK1, stronger effect = lower value
[8] = locus YPL256C, strain CLN2, stronger effect = lower value

SMILES: CC(C)CCCC(C)C1CCC2C3CC[C@H]4C[C@H](O)CC[C@]4(C)C3CC[C@]12C (stereo partly specified)
- normalized growth [1]: 0.98
- normalized growth [2]: 0.985
- normalized growth [3]: 0.992
- normalized growth [4]: 0.919
- normalized growth [5]: 0.985
- normalized growth [6]: 0.916
- normalized growth [7]: 0.991
- normalized growth [8]: 0.981

SMILES: CC(C)CCCC(C)C1CCC2C3C[C@@H](O)[C@@]4(O)C[C@@H](O)CC[C@]4(C)C3CC[C@]12C (stereo partly specified)
- normalized growth (locus YAL013W, strain DEP1, stronger effect = lower value): 1.01
- normalized growth (locus YAL021C, strain ccr4, stronger effect = lower value): 0.951
- normalized growth (locus YAL026C, strain drs2, stronger effect = lower value): 0.843 (active)
- normalized growth (locus YAL030W, strain snc1, stronger effect = lower value): 0.988
- normalized growth (locus YBL061C, strain skt5, stronger effect = lower value): 0.986
- normalized growth (locus YBR009C, strain hhf1, stronger effect = lower value): 0.972
- normalized growth (locus YBR021W, strain FUR4, stronger effect = lower value): 1.06
- normalized growth (locus YBR023C, strain chs3, stronger effect = lower value): 0.994
- normalized growth (locus YBR171W, strain sec66, stronger effect = lower value): 1.01
- normalized growth (locus YBR229C, strain ROT2, stronger effect = lower value): 1.06
- normalized growth (locus YBR231C, strain swc5, stronger effect = lower value): 1.01
- normalized growth (locus YBR279W, strain paf1, stronger effect = lower value): 1.03
- normalized growth (locus YCL011C, strain gbp2, stronger effect = lower value): 0.997
- normalized growth (locus YCL016C, strain dcc1, stronger effect = lower value): 0.984
- normalized growth (locus YCL029C, strain bik1, stronger effect = lower value): 1.04
- normalized growth (locus YCL061C, strain MRC1, stronger effect = lower value): 0.966
- normalized growth (locus YCL069W, strain vba3, stronger effect = lower value): 0.984
- normalized growth (locus YCR088W, strain abp1, stronger effect = lower value): 1
- normalized growth (locus YDL005C, strain med2, stronger effect = lower value): 0.996
- normalized growth (locus YDL035C, strain GPR1, stronger effect = lower value): 1.06
- normalized growth (locus YDL040C, strain nat1, stronger effect = lower value): 1.01
- normalized growth (locus YDL074C, strain BRE1, stronger effect = lower value): 1.08
- normalized growth (locus YDL101C, strain DUN1, stronger effect = lower value): 1.03
- normalized growth (locus YDL134C, strain PPH21, stronger effect = lower value): 0.985
- normalized growth (locus YDL185W, strain tfp1, stronger effect = lower value): 1.02
- normalized growth (locus YDL192W, strain arf1, stronger effect = lower value): 0.999
- normalized growth (locus YDR001C, strain nth1, stronger effect = lower value): 1
- normalized growth (locus YDR069C, strain doa4, stronger effect = lower value): 0.992
- normalized growth (locus YDR101C, strain arx1, stronger effect = lower value): 1.03
- normalized growth (locus YDR137W, strain rgp1, stronger effect = lower value): 0.493 (active)
- normalized growth (locus YDR150W, strain NUM1, stronger effect = lower value): 1.03
- normalized growth (locus YDR162C, strain NBP2, stronger effect = lower value): 1.03
- normalized growth (locus YDR195W, strain ref2): 1.04
- normalized growth (locus YDR297W, strain sur2, stronger effect = lower value): 0.986
- normalized growth (locus YDR318W, strain mcm21, stronger effect = lower value): 1.02
- normalized growth (locus YDR334W, strain swr1, stronger effect = lower value): 1
- normalized growth (locus YDR335W, strain msn5, stronger effect = lower value): 1
- normalized growth (locus YDR388W, stronger effect = lower value): 1.01
- normalized growth (locus YDR392W, strain spt3, stronger effect = lower value): 0.82
- normalized growth (locus YDR502C, strain sam2, stronger effect = lower value): 1.02
- normalized growth (locus YEL003W, strain gim4, stronger effect = lower value): 0.974
- normalized growth (locus YEL037C, strain rad23, stronger effect = lower value): 1
- normalized growth (locus YEL061C, strain CIN8 (second series), stronger effect = lower value): 0.999
- normalized growth (locus YER015W, strain faa2, stronger effect = lower value): 0.987
- normalized growth (locus YER016W, strain bim1, stronger effect = lower value): 0.994
- normalized growth (locus YER110C, stronger effect = lower value): 1.03
- normalized growth (locus YER111C, strain swi4, stronger effect = lower value): 0.987
- normalized growth (locus YER155C, strain BEM2 (second series), stronger effect = lower value): 0.972
- normalized growth (locus YER155C, strain BEM2, stronger effect = lower value): 1
- normalized growth (locus YER167W, strain BCK2, stronger effect = lower value): 1.04
- normalized growth (locus YFR010W, strain ubp6, stronger effect = lower value): 1
- normalized growth (locus YGL078C, strain dbp3, stronger effect = lower value): 1.02
- normalized growth (locus YGL086W, strain mad1, stronger effect = lower value): 1.01
- normalized growth (locus YGL167C, strain pmr1, stronger effect = lower value): 1
- normalized growth (locus YGL173C, strain kem1, stronger effect = lower value): 0.992
- normalized growth (locus YGL227W, strain vid30, stronger effect = lower value): 1
- normalized growth (locus YGL240W, strain doc1, stronger effect = lower value): 1.02
- normalized growth (locus YGL248W, strain PDE1, stronger effect = lower value): 1.02
- normalized growth (locus YGL253W, strain hxk2, stronger effect = lower value): 0.996
- normalized growth (locus YGR078C, strain PAC10, stronger effect = lower value): 1
- normalized growth (locus YGR135W, strain pre9, stronger effect = lower value): 0.99
- normalized growth (locus YGR252W, strain gcn5, stronger effect = lower value): 0.993
- normalized growth (locus YHR013C, strain ard1, stronger effect = lower value): 1
- normalized growth (locus YHR027C, strain rpn1, stronger effect = lower value): 0.991
- normalized growth [1]: 1.02 and 1.06
- normalized growth (locus YHR079C, strain IRE1 (second series), stronger effect = lower value): 1.01
- normalized growth [2]: 1.04
- normalized growth (locus YHR094C, strain hxt1, stronger effect = lower value): 1.02
- normalized growth (locus YHR129C, strain ARP1, stronger effect = lower value): 1.03
- normalized growth (locus YHR142W, strain chs7, stronger effect = lower value): 1.02
- normalized growth (locus YHR200W, strain rpn10, stronger effect = lower value): 1.02
- normalized growth (locus YIL066C, strain RNR3, stronger effect = lower value): 1.02
- normalized growth (locus YIL073C, strain SPO22, stronger effect = lower value): 1.04
- normalized growth (locus YIL125W, strain kgd1, stronger effect = lower value): 1.02
- normalized growth (locus YIR030C, strain dcg1, stronger effect = lower value): 1.01
- normalized growth (locus YJL092W, strain hpr5, stronger effect = lower value): 1.01
- normalized growth (locus YJL095W, strain BCK1 (second series), stronger effect = lower value): 0.998
- normalized growth [3]: 0.981 and 1.05
- normalized growth (locus YJL115W, strain asf1, stronger effect = lower value): 0.994
- normalized growth (locus YJL129C, strain trk1, stronger effect = lower value): 1.01
- normalized growth (locus YJL134W, strain LCB3, stronger effect = lower value): 1.03
- normalized growth (locus YJL154C, strain vps35, stronger effect = lower value): 1
- normalized growth (locus YJL164C, strain tpk1, stronger effect = lower value): 0.99
- normalized growth (locus YJL166W, strain qcr8, stronger effect = lower value): 0.98
- normalized growth (locus YJL168C, strain set2, stronger effect = lower value): 1.01
- normalized growth (locus YJL187C, strain SWE1 (second series), stronger effect = lower value): 1.02
- normalized growth (locus YJL187C, strain SWE1, stronger effect = lower value): 1
- normalized growth (locus YJR043C, strain POL32, stronger effect = lower value): 1.03
- normalized growth [4]: 1.01
- normalized growth (locus YKL009W, strain mrt4, stronger effect = lower value): 0.971
- normalized growth (locus YKL068W, stronger effect = lower value): 1.01
- normalized growth (locus YKL085W, strain MDH1 (second series), stronger effect = lower value): 1.01
- normalized growth (locus YKL085W, strain MDH1, stronger effect = lower value): 1.01
- normalized growth (locus YKL160W, strain elf1, stronger effect = lower value): 0.998
- normalized growth (locus YKR001C, strain vps1, stronger effect = lower value): 1.05
- normalized growth (locus YKR026C, strain gcn3, stronger effect = lower value): 1
- normalized growth (locus YKR091W, strain srl3, stronger effect = lower value): 1
- normalized growth (locus YLL001W, strain dnm1, stronger effect = lower value): 0.949
- normalized growth (locus YLL026W, stronger effect = lower value): 0.995
- normalized growth (locus YLL041C, strain sdh2, stronger effect = lower value): 1
- normalized growth (locus YLR027C, strain aat2, stronger effect = lower value): 0.989
- normalized growth (locus YLR039C, strain RIC1, stronger effect = lower value): 0.777
- normalized growth (locus YLR058C, strain SHM2, stronger effect = lower value): 1.02
- normalized growth (locus YLR102C, strain apc9, stronger effect = lower value): 1.01
- normalized growth [5]: 1.06
- normalized growth (locus YLR221C, strain rsa3, stronger effect = lower value): 0.976
- normalized growth (locus YLR258W, strain gsy2, stronger effect = lower value): 0.975
- normalized growth (locus YLR262C, strain YPT6 (second series), stronger effect = lower value): 0.502 (active)
- normalized growth (locus YLR262C, strain YPT6, stronger effect = lower value): 0.78
- normalized growth (locus YLR268W, strain sec22, stronger effect = lower value): 1.05
- normalized growth (locus YLR320W, strain mms22, stronger effect = lower value): 0.941
- normalized growth (locus YLR330W, strain CHS5, stronger effect = lower value): 1
- normalized growth (locus YLR342W, strain FKS1 (second series), stronger effect = lower value): 1.03
- normalized growth (locus YLR342W, strain FKS1, stronger effect = lower value): 0.986
- normalized growth (locus YLR357W, strain rsc2, stronger effect = lower value): 1.01
- normalized growth (locus YLR370C, strain arc18, stronger effect = lower value): 1
- normalized growth (locus YLR371W, strain rom2, stronger effect = lower value): 1.02
- normalized growth (locus YLR384C, strain iki3, stronger effect = lower value): 0.979
- normalized growth (locus YLR418C, strain cdc73, stronger effect = lower value): 1.03
- normalized growth (locus YML016C, strain PPZ1, stronger effect = lower value): 1.05
- normalized growth (locus YML032C, strain rad52, stronger effect = lower value): 0.977
- normalized growth (locus YML120C, strain ndi1, stronger effect = lower value): 0.996
- normalized growth (locus YML124C, strain tub3, stronger effect = lower value): 1.02
- normalized growth (locus YMR058W, strain fet3, stronger effect = lower value): 0.996
- normalized growth (locus YMR078C, strain ctf18, stronger effect = lower value): 1.02
- normalized growth (locus YMR125W, strain sto1, stronger effect = lower value): 1.02
- normalized growth (locus YMR129W, stronger effect = lower value): 0.989
- normalized growth (locus YMR205C, strain PFK2, stronger effect = lower value): 0.954
- normalized growth (locus YMR223W, strain ubp8, stronger effect = lower value): 1
- normalized growth (locus YMR231W, strain pep5, stronger effect = lower value): 0.99
- normalized growth (locus YMR307W, strain GAS1, stronger effect = lower value): 1.06
- normalized growth (locus YNL067W, strain RPL9B, stronger effect = lower value): 1.02
- normalized growth (locus YNL071W, strain lat1, stronger effect = lower value): 0.999
- normalized growth (locus YNL153C, strain GIM3, stronger effect = lower value): 1.02
- normalized growth [6]: 0.992
- normalized growth (locus YNL209W, strain ssb2, stronger effect = lower value): 0.994
- normalized growth (locus YNL233W, strain BNI4, stronger effect = lower value): 1
- normalized growth (locus YNL248C, strain rpa49, stronger effect = lower value): 0.98
- normalized growth (locus YNL250W, strain rad50, stronger effect = lower value): 1.02
- normalized growth (locus YNL271C, strain bni1, stronger effect = lower value): 1.02
- normalized growth (locus YNL298W, strain CLA4, stronger effect = lower value): 1.02
- normalized growth (locus YNL307C, strain MCK1, stronger effect = lower value): 1.02
- normalized growth (locus YNL322C, strain KRE1 (second series), stronger effect = lower value): 0.986
- normalized growth (locus YNL322C, strain KRE1, stronger effect = lower value): 1.01
- normalized growth (locus YNR049C, strain mso1, stronger effect = lower value): 1
- normalized growth (locus YNR052C, strain pop2, stronger effect = lower value): 0.996
- normalized growth (locus YOL012C, strain htz1): 1.32
- normalized growth (locus YOL147C, strain pex11, stronger effect = lower value): 1.02
- normalized growth (locus YOR001W, strain rrp6, stronger effect = lower value): 0.977
- normalized growth (locus YOR061W, strain CKA2, stronger effect = lower value): 1.03
- normalized growth (locus YOR069W, strain VPS5, stronger effect = lower value): 1.01
- normalized growth (locus YOR070C, strain gyp1, stronger effect = lower value): 0.972
- normalized growth (locus YOR080W, strain dia2, stronger effect = lower value): 1
- normalized growth (locus YOR083W, strain WHI5, stronger effect = lower value): 0.983
- normalized growth (locus YOR106W, strain vam3, stronger effect = lower value): 1.04
- normalized growth (locus YOR136W, strain idh2, stronger effect = lower value): 1.02
- normalized growth (locus YOR144C, strain elg1, stronger effect = lower value): 1.02
- normalized growth (locus YOR184W, strain ser1, stronger effect = lower value): 1.02
- normalized growth [7]: 1.06
- normalized growth (locus YOR265W, strain rbl2, stronger effect = lower value): 0.993
- normalized growth (locus YOR270C, strain vph1, stronger effect = lower value): 1.02
- normalized growth (locus YOR290C, strain snf2, stronger effect = lower value): 0.994
- normalized growth (locus YOR316C, strain cot1, stronger effect = lower value): 1.02
- normalized growth (locus YPL051W, strain arl3, stronger effect = lower value): 0.956
- normalized growth (locus YPL078C, strain atp4, stronger effect = lower value): 0.987
- normalized growth (locus YPL106C, strain sse1, stronger effect = lower value): 1.01
- normalized growth (locus YPL240C, strain hsp82, stronger effect = lower value): 1
- normalized growth [8]: 1.05
- normalized growth (locus YPR119W, strain clb2, stronger effect = lower value): 1.02
- normalized growth (locus YPR141C, strain kar3, stronger effect = lower value): 1.02
- normalized growth (locus YPR163C, strain tif3, stronger effect = lower value): 1.01
- normalized growth (locus YPR167C, strain met16, stronger effect = lower value): 1.03
- normalized growth (strain wtn01, stronger effect = lower value): 1.07
